VCAM1 TNFa inh = inhibitors of TNFa-induced VCAM1 expression, primary screen, imaging, HUVEC, TNFa stimulus, immunofluorescence; 95,000 tested, 0.48% active; HUVEC TNFa-induced VCAM-1 immunofluorescence, high-content imaging; inhibition, % at 2 µM; AID 802, 2007;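 active means inhibition above the batch mean plus 3 SD, with images confirmed as a hit by eye, cut at about 37% in these data; inconclusive means inhibition above that limit but hit not confirmed in images; inactive means inhibition not above that limit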;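 further: 0% = TNF-stimulated DMSO wells and 100% = unstimulated control wells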
HUVEC tox TNFa = cytotoxicity in TNFa-stimulated HUVEC, primary screen, cytotoxicity control for VCAM1 expression modulator project, imaging, Hoechst nuclei count; 93,000 tested, 0.17% active; HUVEC TNFalpha-stimulated, Hoechst cell count; cell count reduction, % at 2 µM;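 active means cell count reduction exceeding the screen mean by over 5 SD, scaled to untreated wells per plate, cut at about 78% in these data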;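 further: cells counted after 24 h of TNF alpha exposure following the 1 h pretreatment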
PLAP act = PLAP enzyme activators, biochemical, luminescence, HTS; AID 696, 2007; activation fold at 20 µM; Alkaline phosphatase, placental type (Homo sapiens), P05187; 96,000 tested, 1.2% active; purified PLAP enzyme, luminescent substrate read-out; active compounds read high; in the data active means activation fold above about 2
Target sequence (P05187 whole entry, looked up): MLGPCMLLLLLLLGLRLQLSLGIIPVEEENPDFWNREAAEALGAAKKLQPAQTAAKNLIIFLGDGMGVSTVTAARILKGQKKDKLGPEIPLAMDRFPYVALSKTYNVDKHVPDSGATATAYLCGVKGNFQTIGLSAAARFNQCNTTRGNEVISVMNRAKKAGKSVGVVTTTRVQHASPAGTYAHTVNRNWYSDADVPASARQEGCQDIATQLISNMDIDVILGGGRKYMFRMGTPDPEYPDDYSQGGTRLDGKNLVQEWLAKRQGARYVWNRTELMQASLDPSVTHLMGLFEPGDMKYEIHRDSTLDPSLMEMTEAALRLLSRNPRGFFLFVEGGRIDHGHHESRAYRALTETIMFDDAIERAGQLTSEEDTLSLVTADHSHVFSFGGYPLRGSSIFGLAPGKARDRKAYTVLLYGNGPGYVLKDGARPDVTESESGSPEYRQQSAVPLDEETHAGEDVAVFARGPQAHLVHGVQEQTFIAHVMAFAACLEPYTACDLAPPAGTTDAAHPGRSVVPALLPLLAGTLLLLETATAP
cytoskel mod = modifiers of F-actin cytoskeleton organization, primary screen, imaging, HUVEC, phalloidin staining, high-content imaging. HUVEC TNFa F-actin phalloidin imaging. inhibition, % at 2 µM. 91,000 tested, 0.18% active. AID 836, 2007;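 active means inhibition above the batch mean plus 3 SD and confirmed as a hit by visual image inspection, cut at about 30% in these data, passing the limit was not always enough; inconclusive means above the inhibition threshold but rejected on visual inspection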
E-sel TNF inh = E-selectin induction blockers in HUVEC – imaging, immunofluorescence, high content, primary screen; HUVEC TNFa-induced E-selectin immunofluorescence; inhibition, % at 2 µM; 120,000 tested, 0.71% active; AID 1246, 2008;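 active means inhibition above the batch mean plus 3 SD, and confirmed as a hit on visual image review, cut at about 43% in these data; inconclusive means passes the inhibition cutoff but fails visual image review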;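 further: 0% = TNF-stimulated DMSO wells and 100% = unstimulated control wells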
An asterisk follows results filed as active; u = inconclusive; x = no result given. Compounds with a hit are over-represented: about 2% of the library has one in this group of screens.

SMILES | VCAM1 TNFa inh | HUVEC tox TNFa | PLAP act | cytoskel mod | E-sel TNF inh
O=C(CSc1ncn(-c2ccccc2)n1)Nc1ccc2c(c1)OCCO2 | x | x | 0.6 | x | 72.1*
O=c1ccc2ccc(OCc3nnc(-c4ccccc4Br)o3)cc2o1 | -7.6 | -3.7 | 0.9 | 18.9 | 73.5*
CCOc1ccc2nc(C)cc(Nc3ccc4c(c3)OCCO4)c2c1 | 12.5 | -32.1 | 1.1 | 68.2* | 6.4
C=C(C)CNC(=S)NNC(=O)c1ccco1 | -16.7 | -6.0 | 2* | x | -68.4
CCOc1ccc(/C=C/[N+](=O)[O-])c2ccccc12 | 26.9 | 8.5 | 1 | 3.8 | -2.6
O=C(COc1ccc(Cl)cc1)Nc1cc(S(=O)(=O)N2CCCCC2)ccc1N1CCCCC1 | x | x | x | x | -6.1
Cc1ccc2nc(C)cc(Nc3ccc4c(c3)OCCO4)c2c1 | 22.5 | -13.6 | 1.4 | 5.1 | -3.8
Cc1ccccc1Cn1ccc(NC(=O)c2cnn3c2NC(c2ccccc2)CC3C(F)(F)F)n1 (centres undefined) | 4.2 | -34.4 | 1.7 | 16.5 | 75.2*
O=C(COn1nnc2ccccc21)N1CCN(Cc2ccccc2)CC1 | x | x | x | x | -5.3
Fc1ccc(-n2cc(CNCCc3cccnc3)c(-c3ccccc3Cl)n2)cc1 | x | x | x | x | -25.6
Nn1c(SCc2nc3ccccc3[nH]2)nnc1-c1cccnc1 | x | x | 2* | x | -20.4
CC(C)CNC(=S)NNC(=O)c1csc2ccccc12 | -45.8 | -7.0 | 1.4 | 3.1 | -12.7
Cn1c(NC(=O)C2c3ccccc3Oc3ccccc32)cc(=O)n(C)c1=O | 93.6* | 64.7 | 1 | -34.0 | 17.1
Cc1cc(C)c(C(=O)C2OC(=O)C(C)(C)C(=O)C2(C)C)c(C)c1 (centres undefined) | 5.5 | -8.5 | 1.6 | 4.8 | x
Cc1ccsc1C(=O)NNC(=S)NCC(C)C | 7.5 | -7.1 | 2.2* | 5.3 | -2.5
O=S1(=O)C=C(Sc2nnc(-c3ccccc3)o2)c2ccccc21 | x | x | 1.1 | x | 99.6*
CCOc1ccc(NC(=O)NCCCn2c(C)nc3cc(C)c(C)cc32)cc1 | -0.1 | -18.8 | 2.2* | -11.8 | 5.0
O=C(O)c1cc(-c2ccccn2)n[nH]1 | -10.4 | -9.9 | 2.5* | -12.1 | x
Cc1ccc(NC(=S)N2CCN(c3ncccn3)CC2)c(C)c1 | x | x | x | x | 31.2
CN(C)CCNc1nc2c(c(=O)[nH]c(=O)n2C)n1CC(O)COc1ccc(Cl)cc1 (centres undefined) | -6.3 | -16.2 | 1.2 | 27.9 | 13.7
CCOc1ccc2ccccc2c1/C=N/NC(=O)CNC(=O)Cc1ccccc1 | x | x | x | x | -8.9
COc1cc2c(cc1OC)CN(C(=S)NC(=O)c1ccccc1)CC2 | x | x | x | x | -19.1
COC(=O)Oc1ccc(/C=N/NC(=O)CN(c2ccccc2Cl)S(C)(=O)=O)cc1OC | -7.5 | -8.6 | 1.5 | -10.6 | -20.5
COc1ccc(OCCCc2c(C)n[nH]c2C)cc1 | 11.3 | 3.9 | 2.3* | -10.9 | x
CCOC(=O)C(=NC(C)CC)NNc1ccc(Br)cc1 (centres undefined) | x | x | x | x | 20.5
SMILES | VCAM1 TNFa inh | HUVEC tox TNFa | PLAP act | cytoskel mod | E-sel TNF inh
Cc1c(C(=O)N2CCCc3ccccc32)oc2ccc(S(=O)(=O)N3CCOCC3)cc12 | -11.0 | -1.8 | 1.3 | -19.0 | -22.5
O=C(NNC(=S)Nc1ccccc1)c1ccncc1 | -4.2 | 6.7 | 2* | 22.2 | -8.0
CCNCC(O)COCC(O)CNCC (centres undefined) | 62.1* | 77.6 | 1 | 9.6 | -12.0
CCOC(=O)N1CCc2c(sc3c2c(=O)n(Cc2ccccc2)c(=O)n3Cc2ccccc2F)C1 | x | x | x | x | -16.3
COc1ccc(OC)c(C(=O)CSc2nc3ncccc3[nH]2)c1 | x | x | 2.8* | x | -20.1
CCS(=O)(=O)N1CCN(c2ccc([N+](=O)[O-])c(N3CCOCC3)c2)CC1 | x | x | x | x | 96.9*
COc1ccc(CNCC(O)COCc2cccs2)cc1 (centres undefined) | x | x | 0.8 | x | -5.4
Cc1cccc(NC(=S)NNC(=O)c2sccc2C)c1 | 3.1 | -3.7 | 2.1* | 17.1 | 9.6
O=C(N/N=C/c1ccc(O)cc1)c1ccc(COc2cc(Cl)ccc2Cl)o1 | 22.9 | -5.7 | 1.2 | -40.0 | 96.0*
Cc1ccc2c(C)nc(Nc3nc(CSc4nnnn4-c4ccccc4)cc(=O)[nH]3)nc2c1 | x | x | 2.2* | x | -70.3
Cc1ccc(NC(=O)CC2NCCNC2=O)cc1 (centres undefined) | 1.8 | -7.6 | 0.8 | -3.3 | -3.1
CCCNc1ncnc2nc[nH]c12 | x | x | 1.3 | x | -24.7
Cc1nc2cc(NC(=O)Nc3nccs3)ccc2n1C | 9.5 | -10.3 | 2* | -2.5 | -10.1
Cc1ccc(-c2ccc(=O)n(CC(=O)NCc3ccco3)n2)cc1 | 5.5 | -21.6 | 1 | 56.7 | -17.4
COc1ccc(NC(=O)NCCCN2CCc3ccccc3C2)cc1 | x | x | 1.6 | x | -0.5
CC(/C=N/NC(=O)c1cc(-c2ccncc2)nc2ccccc12)=C\c1ccco1 | 87.1* | 65.0 | 1.5 | -14.4 | 41.2
O=[N+]([O-])/C=C/c1c(OCc2ccccc2)ccc2ccccc12 | 56.3* | -0.6 | 0.6 | x | 8.2
Cc1nnc(SCC(=O)NCc2ccco2)[nH]c1=O | 2.8 | 0.5 | 1.2 | -11.7 | x
CCCc1[nH]n(-c2nc3ccccc3s2)c(=O)c1C=NCC(C)C | 0.3 | -7.5 | 2.1* | -7.9 | 4.4
C=CCN1C(=O)/C(=C2/Sc3ccccc3N2CCCS(=O)(=O)O)SC1=S | 0.4 | -36.9 | 1.2 | 64.8* | -8.3
Cc1c(Cl)cccc1NC(=S)NN1CCOCC1 | -3.8 | -7.3 | 1 | -2.0 | -6.6
CC(C)(C)NC(=O)NC(=O)COC(=O)c1cccc(S(=O)(=O)N2CCCCC2)c1 | x | x | x | x | 2.1
O=C(CSc1nc(-c2ccco2)cc(C(F)(F)F)n1)NCCc1ccccc1 | -11.1 | -15.9 | 0.8 | -1.4 | 10.9
CN1C(=O)/C(=C2/C=Cc3ccccc3N2CCCS(=O)(=O)O)SC1=S | -9.0 | 5.6 | 0.2 | 24.3 | 37.5
COc1ccc(NC(=O)CSc2nc3ncccc3[nH]2)cc1OC | 11.7 | -3.8 | 2* | 6.0 | 15.4
SMILES | VCAM1 TNFa inh | HUVEC tox TNFa | PLAP act | cytoskel mod | E-sel TNF inh
COc1ccc(CN2C(=O)c3ccccc3C2C(=O)NC2CCCCCC2)c(OC)c1 (centres undefined) | x | x | x | x | 22.1
N/C(Cc1cccs1)=N\OC(=O)COc1ccc(Br)cc1Cl | 70.1* | -42.3 | 0.9 | 37.2* | 5.5
COc1ccc(CCNC(=O)CSc2nc(-c3ccco3)cc(C(F)(F)F)n2)cc1OC | 10.2 | -18.7 | 1.5 | -24.1 | 68.5*
COC(=O)c1ccc(NC(C)=O)cc1O | x | x | x | x | -17.9
COc1ccc(/C=N/n2cc(-c3ccccc3)nc2N)cc1 | x | x | 1.3 | x | 64.5*
Cc1cccc(-n2c(SCc3cc(=O)n4c(C)cccc4n3)nc3[nH]ncc3c2=O)c1 | 0.1 | 11.4 | 2.8* | -2.1 | 4.9
O=[N+]([O-])c1cc(-c2ncccn2)cs1 | x | x | x | x | 11.8
CC(C)(C)c1ccc(OCCNC(=O)c2ncn[nH]2)cc1 | -1.4 | -35.3 | 2.7* | 24.0 | -13.6
O=C1CC(N2CCC(O)(c3ccc(Cl)cc3)CC2)C(=O)N1Cc1ccc(N2CCCC2=O)cc1 (centres undefined) | 4.9 | -23.6 | 1.2 | 3.4 | -21.6
